These results are taken from PubChem BioAssay (Tox21).

The structures appear in SMILES notation. Values without a mark were called inactive. Inconclusive results are not listed. Calls of active or inactive are those of the source. Unless noted, the call rests on the fitted dose curve; in most records, active means well fitted curve in the direction sought with a large enough effect in the repeat runs; inconclusive means weak or mixed curves; inactive means no such curve, though single readings can be large; an effect the other way counts as inactive or inconclusive.

The target of assay [1] is Progesterone receptor (Homo sapiens) (UniProt P06401). Description: qHTS assay to identify small molecule agonists of the progesterone receptor (PR) signaling pathway (AID 1346784; calls by dose curve; further: nearly all actives have a fitted effect of over 30% in size). An outline of the steps:
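Reporter assay, GripTite PR-UAS-bla HEK 293T cells: 16 hr exposure to DMSO-dissolved compounds at 37C, 5% CO2, in steroid-depleted (2% charcoal-stripped FBS) medium; beta-lactamase measured by FRET fluorescence.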

The target is the same in assay [2]. Nature of the assay: qHTS assay to identify small molecule antagonists of the progesterone receptor (PR) signaling pathway (AID 1346795; active means well fitted inhibition curve with a large enough effect in the signal ratio in the repeat runs, not every such curve was filed as active; the % refers to the signal ratio; further: potency means the concentration at half of the fitted maximal effect). An outline of the steps: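 Stimulus R5020 at 1 nM final; cells HEK293T PR-UAS-bla; medium with 2% charcoal-stripped FBS; compound exposure 16 hr at 37C, 5% CO2; detection by FRET beta-lactamase substrate, 2 hr, room temperature.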

Assay [3] can be described thus: qHTS assay to identify small molecule antagonists of the progesterone receptor (PR) signaling pathway - cell viability counter screen (AID 1346798). Further: series mostly up to about 92 µM; nearly all actives have a fitted effect of over 50% in size. An outline of the steps: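 In the same plates used for the beta-lactamase readout, cell viability of compound- and R5020-treated PR-UAS-bla HEK293T cells (16 hr, 37C) was assessed by CellTiter-Glo luminescence.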
Assay [4] can be described thus: qHTS assay to identify small molecule agonists of the progesterone receptor (PR) signaling pathway - cell viability counter screen (AID 1346799; calls by dose curve; further: nearly all actives have a fitted effect of over 45% in size). Put shortly:
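Multiplexed viability read: CellTiter-Glo luminescence, 30 min RT, following LiveBLAzer FRET measurement on PR-UAS-bla HEK293T cells exposed to compounds 16 hr.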
Background: qHTS replaces the single test concentration by a dilution series.

Assay [5] in a line: qHTS assay to identify small molecule antagonists of the TGF-beta/Smad signaling pathway - cell viability counter screen (AID 1346824). Further: nearly all actives have a fitted effect of over 50% in size. An outline of the steps:
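SBE-bla HEK 293T cells were plated overnight at 37 C, then given compounds in DMSO plus TGF-beta1 (added as 0.25 ng/mL solution) for 5 hr. After the bla read, CellTiter-Glo was added to the same wells and luminescence read after 30 min at room temperature.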

A short description of assay [6]: qHTS assay to identify small molecule agonists of the TGF-beta/Smad signaling pathway - cell viability counter screen (AID 1346829). Further: top concentration of the series differs between compounds; nearly all actives have a fitted effect of over 45% in size. An outline of the steps: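 Luminescence from CellTiter-Glo, read after a 30 min room-temperature incubation, gives cell viability of SBE-bla HEK 293T cells treated 5 hr with compounds at 37 C.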
The nature of assay [7]: qHTS assay to identify small molecule agonists of the TGF-beta/Smad signaling pathway (AID 1346859; active means well fitted activation curve with a large enough effect in the signal ratio in the repeat runs, not every such curve was filed as active; the % refers to the signal ratio; further: series mostly up to about 77 µM). An outline of the steps: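 Screening used HEK 293T SBE-bla cells at 4,000/well. Test agents: 5 hr, 37 C. Detection: FRET substrate, 2 hr RT, then excitation 405 nm with emissions at 460 and 530 nm.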
The nature of assay [8]: Human pregnane X receptor (PXR) small molecule agonists, qHTS cell viability counter screen (AID 1346977). Further: nearly all actives have a fitted effect of over 50% in size. Put shortly:
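In each well, the PXR reporter HepG2 line was checked for viability: CellTiter-Fluor reagent added 23hr post-dosing, fluorescence read after 1hr incubation at 37C.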

Assay [9] can be described thus: Caspase-3/7 induction in HepG2 cells by small molecules, qHTS assay (AID 1346978). Further: nearly all actives have a fitted effect of over 15% in size. An outline of the steps: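 Wild-type HepG2 cells (2,000/well) were settled 5 h at 37 C, 5% CO2, then exposed to compounds in DMSO for 17 h. Caspase-3/7 activity was read by luminescence 30 min after adding Caspase-Glo 3/7 reagent at room temperature.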
A short description of assay [10]: Caspase-3/7 induction in CHO-K1 cells by small molecules, qHTS cell viability counter screen (AID 1346979). Further: nearly all actives have a fitted effect of over 35% in size. Further: potency means the concentration at half of the fitted maximal effect. An outline of the steps:
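Following a 5hr settling period, CHO-K1 cells at 1,500 per well received DMSO-dissolved compounds. Cell viability was quantified 16hr later by CellTiter-Fluor fluorescence, measured after 1hr with reagent at 37C.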

Assay [11] in a line: Caspase-3/7 induction in CHO-K1 cells by small molecules, qHTS assay (AID 1346980). Further: nearly all actives have a fitted effect of over 15% in size. An outline of the steps:
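Wild-type cells were seeded at 1,500 per well and settled 5 hr at 37 C, 5% CO2, then exposed to DMSO-dissolved compounds for 17 hr. Caspase-Glo 3/7 reagent was added, and luminescence was read after 30min at room temperature.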

For assay [12], the target named is Nuclear receptor subfamily 1 group I member 2 (Rattus norvegicus) (UniProt Q9R1A7). Description: Rat pregnane X receptor (rPXR) activation by small molecules, qHTS assay (AID 1346983). Further: nearly all actives have a fitted effect of over 20% in size. Further: potency means the concentration at half of the fitted maximal effect. To be noted: rPXR luciferase reporter cells, One-Glo luminescence, 24 h; max activation: stronger effect = higher value. Put shortly:
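Cell-based rPXR luciferase reporter assay, 2,000 cells per well, rested 5hr at 37 C before compound addition in DMSO, then 24 hr at 37 C. One-Glo reagent was added and luminescence read after 30 min at room temperature.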

For assay [13], the target named is Cytochrome P450 2D6 (Homo sapiens) (UniProt P10635). Description: Cytochrome P450 Family 2 Subfamily D Member 6 (CYP2D6) small molecule antagonists: luciferase reporter qHTS assay (AID 1671196). Further: nearly all actives have a fitted effect of over 50% in size. Further: potency means the concentration at half of the fitted maximal effect. An outline of the steps: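 Inhibition of CYP2D6 was gauged by loss of luminescence, since light produced tracks the luciferin generated from a proluciferin substrate. A 10 min room-temperature preincubation preceded 1 h NADPH-supported turnover.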
For orientation: Reporter assays use an easily measured gene product as a stand-in for the process of interest.

Assay [14] concerns the target Cytochrome P450 2C19 (Homo sapiens) (UniProt P33261). Description: Cytochrome P450 Family 2 Subfamily C Member 19 (CYP2C19) small molecule antagonists: luciferase reporter qHTS assay (AID 1671197). Further: nearly all actives have a fitted effect of over 65% in size. Further: potency means the concentration at half of the fitted maximal effect. Put shortly:
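CYP2C19 P450-Glo, 1536-well qHTS. Cpd + enzyme/proluciferin substrate 10 min RT; + NADPH regen, 37C 1 h; stop with luciferin detection reagent, 20 min RT, luminescence (RLU). Pos ctrl ketoconazole.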

Assay [15] addresses Thyrotropin-releasing hormone receptor (Homo sapiens) (UniProt P34981). Description: qHTS assay to identify small molecule antagonists of the thyrotropin-releasing hormone receptor (TRHR) signaling pathway (AID 1346877; active means well fitted inhibition curve with a large enough effect in the repeat runs, not every such curve was filed as active; further: series mostly up to about 51 µM). An outline of the steps: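 In this cell-based calcium flux format, HEK293 cells expressing TRHR received test compound for 5 min before the agonist TRH (1 nM final). Dye loading lasted 2 h at 37 °C.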

Assay [16] has the same target. Nature of the assay: qHTS assay to identify small molecule agonists of the thyrotropin-releasing hormone receptor (TRHR) signaling pathway (AID 1346891; calls by dose curve; further: series mostly up to about 58 µM). Put shortly:
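Readout was intracellular calcium fluorescence in TRHR-Hek293 cells. Cells were incubated 18 h, dye-loaded 2 h at 37 °C, and treated with compound in agonist mode.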

Assay [17] can be described thus: Caspase-3/7 induction in HepG2 cells by small molecules, qHTS cell viability counter screen (AID 1346981). Further: series mostly up to about 92 µM; nearly all actives have a fitted effect of over 30% in size. Put shortly:
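Counter screen for cytotoxicity: HepG2 exposed 16 hr to compounds, then CellTiter-Fluor viability signal (fluorescence, 1 hr reagent incubation).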

The target in assay [18] is Nuclear receptor subfamily 1 group I member 2 (Homo sapiens) (UniProt O75469). Nature of the assay: Human pregnane X receptor (PXR) small molecule agonists, qHTS assay (AID 1346982). Further: nearly all actives have a fitted effect of over 35% in size. Further: potency means the concentration at half of the fitted maximal effect. Put shortly: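 Luminescence (ONE-Glo, 30 min RT) after 24 hr compound exposure of PXR-Luc HepG2 cells; cells rested 5 hr post-plating in 5% charcoal-stripped FBS medium.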
The target is the same in assay [19]. Description: CYP3A4 induction through human pregnane X receptor (PXR) by small molecules, qHTS assay (AID 1346984). Further: nearly all actives have a fitted effect of over 40% in size. Put shortly:
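DPX-2 reporter cells; 24h cpd, 37C; Luciferin-IPA 3uM final x3h; One-Glo 30 min RT; lumi read.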
On the % scale 0 is the no-effect control and ±100 the full control effect.

Chain of Progesterone receptor (Homo sapiens) (P06401 whole entry, looked up): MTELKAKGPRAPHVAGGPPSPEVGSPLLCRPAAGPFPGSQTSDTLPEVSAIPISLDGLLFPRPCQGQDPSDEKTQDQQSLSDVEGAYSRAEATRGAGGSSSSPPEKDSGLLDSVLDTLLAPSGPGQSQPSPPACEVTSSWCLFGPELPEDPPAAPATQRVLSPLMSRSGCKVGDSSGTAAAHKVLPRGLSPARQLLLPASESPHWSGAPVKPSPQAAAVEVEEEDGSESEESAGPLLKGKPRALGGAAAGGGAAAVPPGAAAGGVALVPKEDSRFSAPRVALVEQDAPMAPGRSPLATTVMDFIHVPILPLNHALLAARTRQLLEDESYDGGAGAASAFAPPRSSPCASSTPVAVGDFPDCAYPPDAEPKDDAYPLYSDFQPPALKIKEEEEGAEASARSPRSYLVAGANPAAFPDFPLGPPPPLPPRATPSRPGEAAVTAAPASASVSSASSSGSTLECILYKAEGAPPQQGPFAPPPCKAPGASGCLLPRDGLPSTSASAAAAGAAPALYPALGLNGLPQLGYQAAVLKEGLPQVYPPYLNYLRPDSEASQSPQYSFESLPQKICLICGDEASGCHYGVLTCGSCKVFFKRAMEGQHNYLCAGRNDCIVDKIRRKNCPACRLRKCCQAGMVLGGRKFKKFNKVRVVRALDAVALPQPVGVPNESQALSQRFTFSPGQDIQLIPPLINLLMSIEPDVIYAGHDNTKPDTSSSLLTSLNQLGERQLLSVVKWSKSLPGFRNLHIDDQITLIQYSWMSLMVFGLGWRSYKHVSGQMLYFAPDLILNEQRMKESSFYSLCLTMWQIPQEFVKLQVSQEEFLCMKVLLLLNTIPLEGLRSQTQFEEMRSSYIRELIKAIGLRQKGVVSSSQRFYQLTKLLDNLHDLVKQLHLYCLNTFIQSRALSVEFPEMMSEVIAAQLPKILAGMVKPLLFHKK
Chain of Nuclear receptor subfamily 1 group I member 2 (Homo sapiens) (O75469 whole entry, looked up): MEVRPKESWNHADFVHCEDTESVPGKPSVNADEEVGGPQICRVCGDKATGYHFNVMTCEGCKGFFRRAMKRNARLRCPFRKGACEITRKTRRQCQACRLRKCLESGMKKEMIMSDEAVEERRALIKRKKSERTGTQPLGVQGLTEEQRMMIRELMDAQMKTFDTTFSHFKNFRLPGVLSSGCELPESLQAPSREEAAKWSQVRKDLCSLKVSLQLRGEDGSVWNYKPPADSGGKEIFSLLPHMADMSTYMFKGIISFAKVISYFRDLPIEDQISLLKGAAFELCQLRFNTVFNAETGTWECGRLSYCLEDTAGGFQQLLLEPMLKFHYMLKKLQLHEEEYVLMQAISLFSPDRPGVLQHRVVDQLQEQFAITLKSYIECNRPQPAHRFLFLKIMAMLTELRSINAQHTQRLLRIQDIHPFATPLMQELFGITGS
Chain of Cytochrome P450 2C19 (Homo sapiens) (P33261 whole entry, looked up): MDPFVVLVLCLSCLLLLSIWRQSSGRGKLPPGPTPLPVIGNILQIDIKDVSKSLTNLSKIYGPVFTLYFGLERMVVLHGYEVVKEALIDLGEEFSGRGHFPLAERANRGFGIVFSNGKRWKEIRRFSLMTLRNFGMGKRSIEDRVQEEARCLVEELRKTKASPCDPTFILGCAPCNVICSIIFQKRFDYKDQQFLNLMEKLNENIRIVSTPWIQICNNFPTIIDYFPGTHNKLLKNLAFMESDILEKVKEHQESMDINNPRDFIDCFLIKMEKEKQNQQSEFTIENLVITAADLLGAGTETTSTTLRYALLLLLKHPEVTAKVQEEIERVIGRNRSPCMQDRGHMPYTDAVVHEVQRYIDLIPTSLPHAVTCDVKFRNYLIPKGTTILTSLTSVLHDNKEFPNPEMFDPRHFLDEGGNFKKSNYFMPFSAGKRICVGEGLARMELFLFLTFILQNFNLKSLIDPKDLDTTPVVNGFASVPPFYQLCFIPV
Chain of Thyrotropin-releasing hormone receptor (Homo sapiens) (P34981 whole entry, looked up): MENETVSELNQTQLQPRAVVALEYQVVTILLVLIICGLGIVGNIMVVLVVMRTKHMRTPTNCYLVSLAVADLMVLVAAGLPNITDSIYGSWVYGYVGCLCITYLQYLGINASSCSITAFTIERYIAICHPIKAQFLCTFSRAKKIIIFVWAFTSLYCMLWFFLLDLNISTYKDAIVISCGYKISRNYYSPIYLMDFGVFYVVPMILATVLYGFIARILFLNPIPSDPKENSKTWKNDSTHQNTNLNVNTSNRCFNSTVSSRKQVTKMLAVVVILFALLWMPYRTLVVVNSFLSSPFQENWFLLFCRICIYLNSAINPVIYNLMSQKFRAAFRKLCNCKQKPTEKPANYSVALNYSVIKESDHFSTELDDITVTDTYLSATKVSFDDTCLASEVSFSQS
Chain of Nuclear receptor subfamily 1 group I member 2 (Rattus norvegicus) (Q9R1A7 whole entry, looked up): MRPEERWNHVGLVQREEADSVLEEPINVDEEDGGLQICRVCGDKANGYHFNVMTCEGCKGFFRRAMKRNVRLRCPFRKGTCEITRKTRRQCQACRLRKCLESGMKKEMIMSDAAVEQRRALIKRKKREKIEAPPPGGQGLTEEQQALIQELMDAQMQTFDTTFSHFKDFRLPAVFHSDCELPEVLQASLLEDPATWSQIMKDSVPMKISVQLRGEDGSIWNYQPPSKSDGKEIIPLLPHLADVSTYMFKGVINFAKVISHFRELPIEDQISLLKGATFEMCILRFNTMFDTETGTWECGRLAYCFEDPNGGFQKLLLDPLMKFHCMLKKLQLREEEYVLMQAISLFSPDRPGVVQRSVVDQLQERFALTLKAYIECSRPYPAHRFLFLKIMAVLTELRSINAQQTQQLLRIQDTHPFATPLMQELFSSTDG
Chain of Cytochrome P450 2D6 (Homo sapiens) (P10635 whole entry, looked up): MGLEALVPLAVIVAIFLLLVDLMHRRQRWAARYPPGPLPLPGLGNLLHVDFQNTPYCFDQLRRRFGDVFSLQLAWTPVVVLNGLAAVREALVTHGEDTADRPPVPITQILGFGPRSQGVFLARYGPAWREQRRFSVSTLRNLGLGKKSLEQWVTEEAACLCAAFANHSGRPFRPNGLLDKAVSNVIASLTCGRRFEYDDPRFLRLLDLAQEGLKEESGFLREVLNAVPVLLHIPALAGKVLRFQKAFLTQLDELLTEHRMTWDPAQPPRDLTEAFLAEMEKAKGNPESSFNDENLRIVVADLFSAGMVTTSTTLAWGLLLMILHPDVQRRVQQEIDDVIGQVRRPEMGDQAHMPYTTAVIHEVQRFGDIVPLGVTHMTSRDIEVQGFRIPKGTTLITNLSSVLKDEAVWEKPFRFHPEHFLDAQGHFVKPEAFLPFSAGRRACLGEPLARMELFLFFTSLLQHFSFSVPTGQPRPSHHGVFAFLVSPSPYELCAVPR

Turning to `CC[C@]12CCCN3CCc4c(n(c5ccccc45)C(=O)C1)[C@@H]32`, the call in [1], in [7] and in assay [9] was inactive. The Potency in assay [2] was 13.3 µM (active); in [10], 26.6 µM (active); in assay [12], 8.91 µM (active); in assay [13], 0.155 µM (active); in assay [14], 4.9 µM (active). In addition, the Potency result in assay [3], in assay [4], in assay [5], in assay [6], in assay [8] and in [11] was “inactive” in each case.
Take `CCCCCC(CO)CCC` (stereo not given): the call in assay [1], in assay [7], in [15] and in [9] was inactive. In addition, the Potency entry in [2], in [3], in assay [4], in [5], in assay [16] and in [8] was “inactive” in each case. For the same compound, the Potency result in assay [10], in assay [11], in assay [17], in [18], in assay [13] and in [14] was “inactive” throughout.
For `CC(C)CC=O`, the compound was classed as inactive in assay [1], in [7] and in assay [15]. Further, the Potency result in assay [2], in assay [3], in assay [4], in assay [6], in assay [16] and in [8] was “inactive” in each case. The Potency entry in [10], in [11], in [17], in [18] and in [13] was “inactive” throughout. Besides, the Potency in assay [14] was 35.6 µM (active).
For the compound `CC(Cc1cccc(C(F)(F)F)c1)NCCOC(=O)c1ccccc1` (stereo not given), the compound was called inactive in assay [1] and in [7]. In addition, the Potency result in [2], in [3], in assay [4], in [5], in assay [6] and in assay [11] was “inactive” in each case. Also, the Potency entry in assay [17], in [18] and in assay [19] was “inactive” throughout. The max activation in assay [12] is -0.287%. Further, the Potency in assay [13] was 0.0977 µM (active).
Take `SC1CCCC1`: the compound was called inactive in assay [1], in assay [7] and in assay [9]. For the same compound, the Potency result in assay [2], in assay [3], in assay [4], in assay [5], in [6] and in assay [10] was “inactive” in each case. Further, the Potency result in [11], in assay [17], in [18], in assay [13] and in [14] was “inactive” each time.
`CC(C(=O)O)c1ccc(C(=O)c2ccccc2)s1` (stereo not given): the outcome in assay [1], in assay [15] and in assay [9] was inactive. Also, the Potency entry in assay [2], in assay [3], in assay [4], in assay [6], in assay [16] and in assay [8] was “inactive” in each case. In addition, the Potency result in assay [10], in [11], in [17], in assay [19] and in assay [13] was “inactive” throughout. In addition, the Potency in assay [18] is 15 µM (active); in assay [14], 4.9 µM (active). For the same compound, in [12], the max activation was 13.7%.
`O=C(CC(=O)c1ccccc1)c1ccccc1`: the call in assay [1], in assay [7] and in assay [9] was inactive. Also, the Potency in assay [2] is 65.7 µM (active); in [18] it was 65.7 µM (active); in [14], 24.1 µM (active). Also, the Potency entry in [3], in [4], in assay [6], in assay [11] and in assay [17] was “inactive” in each case.
